{"source": "PubChem BioAssay AID493203", "about": "(National Center for Advancing Translational Sciences (NCATS), 2011)", "note": "Records with an inconclusive call do not appear. Activity calls are given as the source filed them. Calls come from the whole dose curve; as a rule, active = well fitted activation curve with a large enough effect; inconclusive = small, poorly fitted or top-dose-only effect; inactive = flat fitted curve, though single readings scatter."}
{"experiment": "qHTS Assay for NPC1 Promoter Activators: Initial hit validation from the primary screen;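 note: reporter driven by the mutant form of the NPC1 promoter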", "conditions": "Huh7 NPC1 promoter-luciferase reporter, luminescence, 24 h; series mostly up to 46.1 µM", "from_the_text": "NIH Chemical Genomics Center [NCGC] NIH Molecular Libraries Probe Production centers Network [MLPCN] MLPCN Grant: MH089375-01A1 Assay Submitter (PI): Yiannis A. Ioannou NCGC Assay Overview: Niemann Pick Type C (NPC) is a rare neurodegenerative lipidosis that is characterized by lipid storage in the endosomal/lysosomal system. Treatment modalities for this devastating disease are currently non-existent due to the severe obstacles associated with accessing the central nervous system with proteins or genes. The majority of mutations causing NPC disease are missense mutations that are distributed throughout the length of the NPC1 protein, with the most prevalent being the I1061T allele. Although NPC1 mutant proteins may be functional, they are typically trapped in the ER due to misfolding. […] We have developed and optimized a cell based luciferase reporter assay in 1536 well format for the identification of up-regulators of the mutant NPC1 promoter. This assay presents data on the validation of hits from the primary screen.\nThe NPC1 promoter is cloned in front of the luciferase reporter gene, therefore NPC promoter activation results in luciferase expression. Frozen stock of the NPC1 promoter transfected Huh7 cells were obtained from the laboratory of Dr. Yiannis Ioannou (The Mount Sinai School of Medicine, New York, NY). Cells were propagated and maintained at NCGC in medium containing RPMI-1640 supplemented with 10% FBS, 2mM L-glutamine, and 50ug/ml penicillin/streptomycin. Cells were harvested in and plated for assays in OP-MEM I reduced-serum medium supplemented with 10% FBS. The Amplite luciferase reporter gene assay kit was purchased from ABD Bioquest and prepared/stored according to manufacturers recommendations. qHTS Assay Setup: 1. Dispensed 5ul of Huh7 cells stably expressing NPC1-luciferase at a density of 1500 cells per well 1536-well plates. 2. Incubate cells at 37C, 5% CO2, and 95% humidity for 2 hours. 3. Transferred 23nl per well of compound in DMSO solution. 4. Incubated at 37C, 5% CO2, and 95% humidity for 24 hours. 5. Dispensed 3ul per well of Amplite reagent(ABD Bioquest) per well. 6. Incubate at ambient for 10 minutes. 7. Read using the luminescence protocol on the ViewLux plate reader (Perkin Elmer)."}
{"smiles": "CCC(=NCc1cccnc1)c1c(O)n(-c2ccccc2)c(=O)[nH]c1=O", "outcome": "inactive"}
{"smiles": "Cc1cccn2c(NCC3CCCO3)c(C(C)C)nc12", "note": "(stereo unspecified)", "outcome": "inactive"}
{"smiles": "O=C1c2ccccc2C(=O)N1Cc1nc2ccccc2c(=O)n1-c1cccnc1", "outcome": "inactive"}
{"smiles": "COc1cccc(CCNCc2ccc(SC)cc2)c1", "outcome": "inactive"}
{"smiles": "CN1CCc2cc3c(c4c2C1Cc1ccccc1-4)OCO3", "note": "(stereo unspecified)", "outcome": "inactive"}
{"smiles": "COc1ccc(C(CC(=O)N2CCC3(CC2)OCCO3)NS(=O)(=O)c2ccc(F)cc2)cc1", "note": "(stereo unspecified)", "outcome": "inactive"}
